Source: the supplement of paper PMC7156485
± gives the standard deviation of the averaged measurements.

Tested on: TDF
Assay: cell number relative to DMSO (% of DMSO); higher = more cells (less growth inhibition / toxicity)
Settings: concentration: 10 µM; 24 h
How it was run: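 H1.0 nuclear intensity or cell number is stated as percent of the plate control, based on the median of replicates, and HCC1569 values were smoothed for positional effects. These came from HCC1569 and TDF cells treated with compounds at 10 µM for 24 h at 37 °C in triplicate, then fixed in 3.7% formaldehyde and stained with a rabbit anti-H1.0 antibody, an AlexaFluor 647 secondary and DAPI.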
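Further: TDF denotes transformed human dermal fibroblasts of mesenchymal origin.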

Structure (SMILES)	cell number
CCN(CC)CCNC(=O)c1ccc(N)cc1.Cl [Procainamide hydrochloride]	110
CC1CC2C3CCC4=CC(=O)C=CC4(C)C3(F)C(O)CC2(C)C1(O)C(=O)CO (stereo not given) [Dexamethasone]	102
O=C(O)c1ccc2ccccc2c1O.OCc1cc(C(O)CNCCCCCCOCCCCc2ccccc2)ccc1O (stereo not given) [Salmeterol xinafoate]	100
N#Cc1cccc(-c2c[nH]c3ncnc(N4CCOCC4)c23)c1 [3-(4-morpholino-7H-pyrrolo[2,3-d]pyrimidin-5-yl)benzonitrile]	110
CC(O)C(CO)NC(=O)C1CSSCC(NC(=O)C(N)Cc2ccccc2)C(=O)NC(Cc2ccccc2)C(=O)NC(Cc2c[nH]c3ccccc23)C(=O)NC(CCCCN)C(=O)NC(C(C)O)C(=O)N1 (stereo not given) [Octreotide]	98.5
CC(=O)NCCc1c[nH]c2ccc(O)cc12 [N-Acetyl-5-hydroxytryptamine]	101
CCCCCCCCC=CCCCCCCCC(=O)NCCc1ccc(O)c(O)c1 [Oleoyl dopamine]	88.4
CN1C2CCC1CC(OC(c1ccccc1)c1ccccc1)C2.CS(=O)(=O)O (stereo not given) [Benztropine mesylate]	114
CCCCCCCCCCCCCCC(O)C(O)C(N)CO (stereo not given) [Phytosphingosine]	75.6
Cl.Cl.OCCN1CCN(CCCN2c3ccccc3Sc3ccc(C(F)(F)F)cc32)CC1 [Fluphenazine dihydrochloride]	96.3
CCCC(=O)Oc1ccc2[nH]c(C(=O)c3cc4ccccc4[nH]3)cc2c1 [PDGF Receptor Tyrosine Kinase Inhibitor II]	92.3
CN1CCN2c3ccccc3Cc3ccccc3C2C1.Cl (stereo not given) [Mianserin hydrochloride]	101
CC(=O)OC(C)C[N+](C)(C)C.[Cl-] (stereo not drawn) [Acetyl-beta-methylcholine chloride]	94.7
CCCCCCCCCCCCCC(=O)NC(C)C(O)c1ccccc1 [D-erythro MAPP]	99.8
CC(C)CC(NC(=O)C(Cc1ccccc1)NC(=O)c1cnccn1)B(O)O (stereo not given) [Bortezomib]	10.2
OB1OCc2cc(F)ccc21 [5-fluoro-2,1-benzoxaborol-1(3H)-ol]	104
CON=C(C(=O)NC1C(=O)N2C(C(=O)[O-])=C(C[N+]3(C)CCCC3)CSC12)c1csc(N)n1 (stereo not given) [Cefepime]	97
Cc1[nH]c2ccccc2c1CC(=O)N[C@@H](Cc1ccccc1)C(=O)N(C)c1ccccc1	109
COc1cc2oc(=O)ccc2cc1O [Isoscopoletine]	92.4
CC(O)C(=O)C1=Nc2c([nH]c(N)nc2=O)NC1 (stereo not given) [Sepiapterin]	113

Structure (SMILES)	cell number
CNC(=O)c1cc(Oc2ccc(NC(=O)Nc3ccc(Cl)c(C(F)(F)F)c3)cc2)ccn1 [Sorafenib]	21.5
CCc1nn(CCCN2CCN(c3cccc(Cl)c3)CC2)c(=O)n1CCOc1ccccc1 [Nefazodone]	100
NC(=O)C(=O)[O-].[Na+] [Sodium Oxamate]	105
COc1cccc2c1C(=O)c1c(O)c3c(c(O)c1C2=O)CC(O)(C(=O)CO)CC3OC1CC(N)C(O)C(C)O1.Cl (stereo not given) [Doxorubicin.HCl]	17.1 ± 3.7
O=C([O-])CCCc1ccccc1.[Na+] [Sodium Phenylbutyrate]	106
CCCCCCCCC=CCCCCCCCC(=O)OCC(CO)OC(C)=O (stereo not given) [1-Oleoyl-2-acetyl-glycerol]	106
O=C1CSc2ccccc2N1Cc1cccc(C(F)(F)F)c1 [4-[3-(trifluoromethyl)benzyl]-2H-1,4-benzothiazin-3(4H)-one]	106
Cl.N=c1ccn2c(n1)OC1C(O)C(CO)OC12 (stereo not given) [Ancitabine hydrochloride]	50.3
COc1cc2nccc(Oc3ccc(NC(=O)Nc4cc(C)on4)c(Cl)c3)c2cc1OC.O [VEGFR Tyrosine Kinase Inhibitor IV]	90.7
C=C1CCC2OC2(C)CCC2C1CC2(C)C (stereo not given) [Caryophylline]	99
CCCC(CCC)C(=O)[O-].[Na+] [Valproic acid sodium]	119
COc1ccccc1N1CCN(CCN2C(=O)CC3(CCCC3)CC2=O)CC1.Cl.Cl [BMY 7378 dihydrochloride]	98.9
O=C1c2c(O)cc(O)cc2OC(c2ccc(O)c(O)c2)C1O (racemic)	109
COc1cccc(C(=O)NCCN2CCN(c3ccc(Cl)cc3)CC2)c1	109
C[n+]1cccc(C(=O)O)c1.[Cl-]	94
COc1ccc(Cl)cc1C(=O)NCCc1ccc(S(=O)(=O)NC(=O)NC2CCCCC2)cc1 [Glibenclamide]	105
Cc1cccc(C)c1OCC(C)N.Cl (stereo not given) [Mexiletene hydrochloride]	104
Cc1ccc(NC2=CC(=O)c3sc(C)nc3C2=O)cc1 [Cdk4 Inhibitor III]	12
COc1ccc2nc(S(=O)Cc3ncc(C)c(OC)c3C)[nH]c2c1 (stereo not given) [Omeprazole]	102
NC1CONC1=O [L-Cycloserine]	102 ± 2.1
